Drawing on the supplement of paper PMC10849652, this text covers log2 fold change for 38 targets.

Of roughly 7,900 targets only a part is listed; those with a hit were picked by preference. About 0.6% of all pairs of compound and target were hits. Values without a mark were called inactive.

Chain of UniProt Q93075 (Q93075 whole entry, looked up): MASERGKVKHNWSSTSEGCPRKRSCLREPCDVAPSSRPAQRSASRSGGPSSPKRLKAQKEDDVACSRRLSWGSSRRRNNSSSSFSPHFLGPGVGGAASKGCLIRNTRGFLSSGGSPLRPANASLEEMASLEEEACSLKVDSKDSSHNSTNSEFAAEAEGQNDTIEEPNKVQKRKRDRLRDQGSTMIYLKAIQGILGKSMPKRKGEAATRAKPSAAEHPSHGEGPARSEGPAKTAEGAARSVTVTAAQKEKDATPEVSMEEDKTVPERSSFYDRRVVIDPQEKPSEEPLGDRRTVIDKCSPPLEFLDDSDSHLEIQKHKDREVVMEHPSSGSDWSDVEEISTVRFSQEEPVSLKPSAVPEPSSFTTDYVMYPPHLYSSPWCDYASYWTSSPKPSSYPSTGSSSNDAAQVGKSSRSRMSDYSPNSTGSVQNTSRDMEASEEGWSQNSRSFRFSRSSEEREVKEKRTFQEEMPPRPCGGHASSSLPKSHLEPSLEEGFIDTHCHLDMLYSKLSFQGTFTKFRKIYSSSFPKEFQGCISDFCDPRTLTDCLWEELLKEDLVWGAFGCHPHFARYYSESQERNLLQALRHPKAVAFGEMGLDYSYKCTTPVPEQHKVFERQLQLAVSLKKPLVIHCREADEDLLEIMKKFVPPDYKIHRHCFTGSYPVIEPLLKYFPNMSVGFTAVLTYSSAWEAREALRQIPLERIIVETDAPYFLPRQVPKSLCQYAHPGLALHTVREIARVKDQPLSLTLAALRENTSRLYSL
Chain of UniProt P35270 (P35270 whole entry, looked up): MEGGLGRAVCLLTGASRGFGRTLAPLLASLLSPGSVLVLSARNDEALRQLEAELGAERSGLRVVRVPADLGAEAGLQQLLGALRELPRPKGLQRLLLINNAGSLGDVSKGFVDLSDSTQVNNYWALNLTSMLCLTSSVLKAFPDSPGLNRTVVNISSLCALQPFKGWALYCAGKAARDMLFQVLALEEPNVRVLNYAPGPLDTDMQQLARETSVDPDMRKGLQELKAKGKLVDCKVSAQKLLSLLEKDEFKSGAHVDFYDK
Chain of UniProt P51687 (P51687 whole entry, looked up): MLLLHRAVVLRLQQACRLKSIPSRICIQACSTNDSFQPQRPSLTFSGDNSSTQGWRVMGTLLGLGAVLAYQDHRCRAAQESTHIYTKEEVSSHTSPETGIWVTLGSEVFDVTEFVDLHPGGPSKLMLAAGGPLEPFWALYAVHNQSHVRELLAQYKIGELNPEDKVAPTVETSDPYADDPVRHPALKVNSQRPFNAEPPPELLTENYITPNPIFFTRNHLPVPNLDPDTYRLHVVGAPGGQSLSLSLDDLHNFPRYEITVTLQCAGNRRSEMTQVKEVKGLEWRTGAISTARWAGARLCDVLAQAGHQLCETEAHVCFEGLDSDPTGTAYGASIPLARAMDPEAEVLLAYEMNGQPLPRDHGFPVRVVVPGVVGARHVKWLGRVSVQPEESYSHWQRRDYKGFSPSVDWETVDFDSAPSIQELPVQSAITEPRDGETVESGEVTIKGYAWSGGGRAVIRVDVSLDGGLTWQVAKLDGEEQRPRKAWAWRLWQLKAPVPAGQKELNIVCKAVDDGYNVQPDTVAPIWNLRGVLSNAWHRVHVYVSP
Chain of UniProt Q92844 (Q92844 whole entry, looked up): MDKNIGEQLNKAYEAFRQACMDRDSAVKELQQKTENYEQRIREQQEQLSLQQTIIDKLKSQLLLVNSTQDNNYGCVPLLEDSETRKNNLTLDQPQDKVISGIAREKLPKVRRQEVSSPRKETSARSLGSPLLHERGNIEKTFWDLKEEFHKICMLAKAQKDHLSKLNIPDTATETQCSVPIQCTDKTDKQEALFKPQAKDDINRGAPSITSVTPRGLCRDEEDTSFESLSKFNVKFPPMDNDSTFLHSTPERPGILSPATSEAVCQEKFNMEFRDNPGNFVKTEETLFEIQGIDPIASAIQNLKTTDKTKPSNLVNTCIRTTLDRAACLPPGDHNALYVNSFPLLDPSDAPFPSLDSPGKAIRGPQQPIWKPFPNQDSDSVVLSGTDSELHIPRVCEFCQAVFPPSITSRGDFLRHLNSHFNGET
Chain of UniProt Q8N1S5 (Q8N1S5 whole entry, looked up): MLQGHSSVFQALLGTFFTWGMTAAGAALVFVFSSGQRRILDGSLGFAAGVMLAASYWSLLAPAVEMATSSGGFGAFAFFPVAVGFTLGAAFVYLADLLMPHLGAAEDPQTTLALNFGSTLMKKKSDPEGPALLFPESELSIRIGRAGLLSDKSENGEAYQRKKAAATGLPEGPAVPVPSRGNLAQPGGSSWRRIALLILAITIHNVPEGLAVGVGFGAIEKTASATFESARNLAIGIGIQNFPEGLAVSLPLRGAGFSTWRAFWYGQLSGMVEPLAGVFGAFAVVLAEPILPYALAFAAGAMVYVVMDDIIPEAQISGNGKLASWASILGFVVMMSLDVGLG
Chain of UniProt P04920 (P04920 whole entry, looked up): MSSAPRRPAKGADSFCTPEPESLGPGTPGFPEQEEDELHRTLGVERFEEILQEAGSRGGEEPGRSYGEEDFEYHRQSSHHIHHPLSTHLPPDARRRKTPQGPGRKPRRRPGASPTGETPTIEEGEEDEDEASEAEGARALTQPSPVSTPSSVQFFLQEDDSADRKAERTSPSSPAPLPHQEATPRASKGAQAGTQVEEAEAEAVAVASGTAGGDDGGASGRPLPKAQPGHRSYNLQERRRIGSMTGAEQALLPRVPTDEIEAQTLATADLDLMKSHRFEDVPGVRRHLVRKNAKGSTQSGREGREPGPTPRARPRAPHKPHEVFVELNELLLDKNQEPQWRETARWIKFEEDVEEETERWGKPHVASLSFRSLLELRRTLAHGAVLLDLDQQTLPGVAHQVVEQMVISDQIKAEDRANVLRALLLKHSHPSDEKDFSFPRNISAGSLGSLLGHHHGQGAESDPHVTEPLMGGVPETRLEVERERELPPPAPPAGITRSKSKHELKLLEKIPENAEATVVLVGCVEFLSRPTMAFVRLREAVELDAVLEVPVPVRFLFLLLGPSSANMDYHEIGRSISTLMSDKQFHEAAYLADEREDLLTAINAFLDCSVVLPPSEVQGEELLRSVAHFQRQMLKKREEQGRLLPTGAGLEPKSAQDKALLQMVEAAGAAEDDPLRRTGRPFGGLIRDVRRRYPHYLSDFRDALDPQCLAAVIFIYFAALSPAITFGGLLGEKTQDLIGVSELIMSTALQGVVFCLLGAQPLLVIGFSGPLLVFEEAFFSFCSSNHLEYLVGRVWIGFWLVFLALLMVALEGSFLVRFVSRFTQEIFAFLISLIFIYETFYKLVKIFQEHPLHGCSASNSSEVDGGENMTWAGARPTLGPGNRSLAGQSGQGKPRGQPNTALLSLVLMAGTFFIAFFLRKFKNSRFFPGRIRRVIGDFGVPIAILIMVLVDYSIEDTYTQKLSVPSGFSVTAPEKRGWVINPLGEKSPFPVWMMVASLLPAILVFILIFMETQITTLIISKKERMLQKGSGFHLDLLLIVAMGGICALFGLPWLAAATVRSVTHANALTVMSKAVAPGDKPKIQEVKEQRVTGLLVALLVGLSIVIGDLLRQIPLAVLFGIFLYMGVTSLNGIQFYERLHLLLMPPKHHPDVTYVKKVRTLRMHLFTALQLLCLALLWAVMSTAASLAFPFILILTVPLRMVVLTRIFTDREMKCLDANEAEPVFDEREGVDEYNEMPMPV
Chain of UniProt Q9Y5M8 (Q9Y5M8 whole entry, looked up): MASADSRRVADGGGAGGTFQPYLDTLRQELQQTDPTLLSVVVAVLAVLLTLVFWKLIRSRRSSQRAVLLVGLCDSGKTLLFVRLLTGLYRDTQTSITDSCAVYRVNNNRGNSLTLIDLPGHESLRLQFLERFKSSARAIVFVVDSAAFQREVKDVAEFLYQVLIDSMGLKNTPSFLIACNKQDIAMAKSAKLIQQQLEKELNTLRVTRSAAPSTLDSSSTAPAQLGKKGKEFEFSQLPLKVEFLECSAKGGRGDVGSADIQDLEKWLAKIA
Chain of UniProt Q96BW9 (Q96BW9 whole entry, looked up): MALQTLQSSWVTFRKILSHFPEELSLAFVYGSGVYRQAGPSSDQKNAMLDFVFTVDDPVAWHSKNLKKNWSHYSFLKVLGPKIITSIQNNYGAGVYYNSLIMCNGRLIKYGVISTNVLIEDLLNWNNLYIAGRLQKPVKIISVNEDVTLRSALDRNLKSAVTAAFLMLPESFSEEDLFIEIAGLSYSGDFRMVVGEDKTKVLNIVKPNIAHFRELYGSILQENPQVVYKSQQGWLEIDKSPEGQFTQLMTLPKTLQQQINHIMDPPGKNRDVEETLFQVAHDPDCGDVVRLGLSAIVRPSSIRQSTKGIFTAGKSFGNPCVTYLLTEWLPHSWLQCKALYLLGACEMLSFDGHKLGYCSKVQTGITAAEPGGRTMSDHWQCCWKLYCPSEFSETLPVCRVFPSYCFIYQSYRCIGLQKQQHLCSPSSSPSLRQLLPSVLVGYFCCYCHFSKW
Chain of UniProt Q6XR72 (Q6XR72 whole entry, looked up): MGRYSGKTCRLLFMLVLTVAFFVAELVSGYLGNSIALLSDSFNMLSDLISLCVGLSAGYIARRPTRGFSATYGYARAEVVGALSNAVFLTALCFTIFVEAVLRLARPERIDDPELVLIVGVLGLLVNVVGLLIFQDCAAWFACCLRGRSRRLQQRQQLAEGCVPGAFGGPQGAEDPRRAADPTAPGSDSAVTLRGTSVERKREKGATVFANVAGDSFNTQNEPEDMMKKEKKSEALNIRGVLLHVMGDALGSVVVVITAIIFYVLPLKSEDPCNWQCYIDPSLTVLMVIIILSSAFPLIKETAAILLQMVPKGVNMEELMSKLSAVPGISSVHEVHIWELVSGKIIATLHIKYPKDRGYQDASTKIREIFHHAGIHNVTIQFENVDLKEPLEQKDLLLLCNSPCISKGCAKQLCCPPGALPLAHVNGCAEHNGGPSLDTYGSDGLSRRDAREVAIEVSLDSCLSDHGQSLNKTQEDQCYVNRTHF
Chain of UniProt Q9Y5J6 (Q9Y5J6 whole entry, looked up): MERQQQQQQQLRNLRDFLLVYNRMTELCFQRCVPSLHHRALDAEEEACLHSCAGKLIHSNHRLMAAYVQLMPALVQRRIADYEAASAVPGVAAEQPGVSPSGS

Compound in the first assay: CN1CCN(CCOc2cc(OC3CCOCC3)c3c(Nc4c(Cl)ccc5c4OCO5)ncnc3c2)CC1 [saracatinib]
The assay can be described thus: log2 fold change, soluble protein after heating vs DMSO (PISA); higher = thermal stabilisation; K562 cells, 10 uM, 30 min; active = over 0.2 and 3.5 SD of the protein, either way, in both replicates (recomputed). Summed up: (§1)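 K562 cells at 2×10^6 cells/mL were treated for 30 min with 10 μM compound, and aliquots were heated for 3 min over 48°C-58°C before pooling. Extraction used PBS with 0.5% NP-40 at 4°C, and soluble protein was the supernatant after 21,000xg for 90 min, measured by TMTpro 16plex LC-MS/MS with channel sums equalised. Thermal stability values, relative to control samples and from duplicates, are log2 fold changes.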
On to SUGP1 (UniProt Q8IWZ8), for which the log2 fold change was 0.012.

For the target TBC1D9B (UniProt Q66K14), the log2 fold change is -0.023.

With STARD3NL (UniProt O95772), the log2 fold change is 0.103.

Take SLC25A4 (UniProt P12235): the log2 fold change was -0.022.

SLC30A10 (UniProt Q6XR72): the log2 fold change was -0.075.

On to SMC5 (UniProt Q8IY18), for which the log2 fold change is -0.005.

For SRPRB (UniProt Q9Y5M8), the log2 fold change was -0.03.

Take SPR (UniProt P35270): the log2 fold change is 0.318.

For TANK (UniProt Q92844), the log2 fold change is 0.118.

With SLC4A2 (UniProt P04920), the log2 fold change was 0.003.

For the target TMBIM6 isoform 2 (UniProt P55061), the log2 fold change is 0.08.

As to SLC25A42 (UniProt Q86VD7), the log2 fold change was 0.105.

With SLK isoform 2 (UniProt Q9H2G2), the log2 fold change was -0.015.

For TBCD (UniProt Q9BTW9), the log2 fold change is 0.003.

SUPT16H (UniProt Q9Y5B9): the log2 fold change was -0.125.

As to SUOX (UniProt P51687), the log2 fold change is 0.02.

Consider STK4 (UniProt Q13043), for which the log2 fold change was 0.006.

TK1 (UniProt P04183): the log2 fold change is 0.067.

SSR3 isoform 2 (UniProt Q9UNL2): the log2 fold change is 0.153.

Turning to SRI (UniProt P30626), the log2 fold change was -0.034.

Regarding TARS2 (UniProt Q9BW92), the log2 fold change was -0.004.

In the case of SNX11 (UniProt Q9Y5W9), the log2 fold change was -0.055.

For TATDN2 (UniProt Q93075), the log2 fold change was -0.017.

For the target STXBP2 isoform 3 (UniProt Q15833), the log2 fold change is -0.138.

As to SLC27A2 (UniProt O14975), the log2 fold change was 0.

In the case of SNX2 (UniProt O60749), the log2 fold change was 0.006.

For SLC39A11 (UniProt Q8N1S5), the log2 fold change is 0.098.

For TBC1D15 isoform 3 (UniProt Q8TC07), the log2 fold change was -0.01.

For the target TBRG4 (UniProt Q969Z0), the log2 fold change was -0.093.

With SLC6A6 (UniProt P31641), the log2 fold change was -0.011.

Take TERF2IP (UniProt Q9NYB0): the log2 fold change is 0.038.

SP1 (UniProt P08047): the log2 fold change was 0.022.

In the case of SYNE2 isoform 2 (UniProt Q8WXH0), the log2 fold change was -0.121.

In the case of SULT1A1 (UniProt P50225), the log2 fold change is 0.052.

TIMM10B (UniProt Q9Y5J6): the log2 fold change is -0.046.

In the case of TAMM41 isoform 3 (UniProt Q96BW9), the log2 fold change is -0.009.

For the target TAX1BP1 (UniProt Q86VP1), the log2 fold change is 0.016.

Consider SNUPN (UniProt O95149), for which the log2 fold change was 0.052.

Compound in the next assay: CN1CCN(c2nc(C3=C(c4c[nH]c5ccccc45)C(=O)NC3=O)c3ccccc3n2)CC1 [sotrastaurin]
The description is as above. Summed up: as §1
For the target SUGP1 (UniProt Q8IWZ8), the log2 fold change was -0.049.

As for TBC1D9B (UniProt Q66K14), the log2 fold change is 0.077.

Consider STARD3NL (UniProt O95772), for which the log2 fold change is -0.004.

Turning to SLC25A4 (UniProt P12235), the log2 fold change was 0.029.

As for SLC30A10 (UniProt Q6XR72), the log2 fold change is 0.031.

Turning to SMC5 (UniProt Q8IY18), the log2 fold change is -0.075.

For the target SRPRB (UniProt Q9Y5M8), the log2 fold change was -0.036.

In the case of SPR (UniProt P35270), the log2 fold change is 0.052.

As to TANK (UniProt Q92844), the log2 fold change was 0.033.

In the case of SLC4A2 (UniProt P04920), the log2 fold change was -0.029.

As for TMBIM6 isoform 2 (UniProt P55061), the log2 fold change was -0.029.

In the case of SLC25A42 (UniProt Q86VD7), the log2 fold change was 0.023.

As for SLK isoform 2 (UniProt Q9H2G2), the log2 fold change was -0.192.

For TBCD (UniProt Q9BTW9), the log2 fold change was -0.056.

Consider SUPT16H (UniProt Q9Y5B9), for which the log2 fold change was -0.209.

Consider SUOX (UniProt P51687), for which the log2 fold change was 0.013.

Consider STK4 (UniProt Q13043), for which the log2 fold change is 0.029.

Take TK1 (UniProt P04183): the log2 fold change is 0.036.

For SSR3 isoform 2 (UniProt Q9UNL2), the log2 fold change was 0.083.

As for SRI (UniProt P30626), the log2 fold change is -0.017.

Regarding TARS2 (UniProt Q9BW92), the log2 fold change is -0.049.

For the target SNX11 (UniProt Q9Y5W9), the log2 fold change was -0.055.

For TATDN2 (UniProt Q93075), the log2 fold change is 0.111.

With STXBP2 isoform 3 (UniProt Q15833), the log2 fold change is -0.242.

For SLC27A2 (UniProt O14975), the log2 fold change is 0.005.

As to SNX2 (UniProt O60749), the log2 fold change was 0.002.

Regarding SLC39A11 (UniProt Q8N1S5), the log2 fold change is 0.127.

In the case of TBC1D15 isoform 3 (UniProt Q8TC07), the log2 fold change is -0.117.

Take TBRG4 (UniProt Q969Z0): the log2 fold change is -0.431.

For SLC6A6 (UniProt P31641), the log2 fold change was 0.041.

With TERF2IP (UniProt Q9NYB0), the log2 fold change was -0.065.

Take SP1 (UniProt P08047): the log2 fold change is 0.016.

For the target SYNE2 isoform 2 (UniProt Q8WXH0), the log2 fold change was -0.005.

Take SULT1A1 (UniProt P50225): the log2 fold change is -0.03.

Turning to TIMM10B (UniProt Q9Y5J6), the log2 fold change is 0.074.

In the case of TAMM41 isoform 3 (UniProt Q96BW9), the log2 fold change is -0.003.

Regarding TAX1BP1 (UniProt Q86VP1), the log2 fold change was -0.057.

For the target SNUPN (UniProt O95149), the log2 fold change was -0.069.
